These results are taken from PubChem BioAssay (Tox21).

In test [1] the target is Thyrotropin-releasing hormone receptor (Homo sapiens) (UniProt P34981). Kind of test: qHTS assay to identify small molecule agonists of the thyrotropin-releasing hormone receptor (TRHR) signaling pathway (AID 1346891; calls by dose curve;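 also: HEK293 cells expressing TRHR with calcium dye readout; series mostly up to about 58 µM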). The essentials: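 Kinetic fluorescence (3 min, 1 s intervals) reported intracellular calcium after compound transfer onto TRHR-Hek293 cells pre-loaded with dye for 2 h at 37 °C.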
Thyrotropin-releasing hormone receptor (Homo sapiens), sequence (P34981 whole entry, looked up): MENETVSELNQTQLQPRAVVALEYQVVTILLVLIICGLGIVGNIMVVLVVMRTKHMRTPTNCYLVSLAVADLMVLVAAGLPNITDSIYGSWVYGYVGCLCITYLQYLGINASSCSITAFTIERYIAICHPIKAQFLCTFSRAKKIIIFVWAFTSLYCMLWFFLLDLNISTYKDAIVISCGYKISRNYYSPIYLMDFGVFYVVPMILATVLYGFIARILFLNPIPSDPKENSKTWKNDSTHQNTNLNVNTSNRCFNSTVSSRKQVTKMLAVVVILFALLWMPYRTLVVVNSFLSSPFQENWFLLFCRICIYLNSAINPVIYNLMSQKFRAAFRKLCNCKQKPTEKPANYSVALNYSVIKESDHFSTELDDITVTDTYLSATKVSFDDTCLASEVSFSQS

Test [2] can be described thus: Human pregnane X receptor (PXR) small molecule agonists, qHTS cell viability counter screen (AID 1346977). Also: nearly all actives have a fitted effect of over 50% in size. The essentials:
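HepG2 cells stably carrying the PXR-Luc reporter are cultured with 5% charcoal-stripped FBS and treated with compounds for 24hr. CellTiter-Fluor is added at 23hr and fluorescence is read after 1hr.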
Background: qHTS replaces the single test concentration by a dilution series.

Test [3] can be described thus: Caspase-3/7 induction in HepG2 cells by small molecules, qHTS assay (AID 1346978). Also: nearly all actives have a fitted effect of over 15% in size. The essentials: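 Wild-type HepG2 cells, 2,000/well, settled 5 hr at 37 C and 5% CO2, then compound-treated for 17 hr; caspase-3/7 activity read by luminescent Caspase-Glo 3/7 after 30 min at room temperature.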
Test [4] in a line: Caspase-3/7 induction in CHO-K1 cells by small molecules, qHTS cell viability counter screen (AID 1346979). Also: nearly all actives have a fitted effect of over 35% in size. An outline of the steps: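 Seeding: 1,500 CHO-K1 cells/well. Rest: 5hr, 37C. Treatment: compounds in DMSO, 16hr. Read: CellTiter-Fluor, 1hr, fluorescence.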
Test [5] is described as follows: Caspase-3/7 induction in CHO-K1 cells by small molecules, qHTS assay (AID 1346980). Also: nearly all actives have a fitted effect of over 15% in size. An outline of the steps: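 Wild-type CHO-K1 cells exposed to compounds for 17hr at 37 C, 5% CO2. Caspase-3/7 activity then measured by Caspase-Glo 3/7 luminescence after 30min at room temperature.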
Test [6] can be described thus: Caspase-3/7 induction in HepG2 cells by small molecules, qHTS cell viability counter screen (AID 1346981). Also: series mostly up to about 92 µM; nearly all actives have a fitted effect of over 30% in size. The essentials: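 Wild-type HepG2 cells (2,000/well) were allowed to settle for 5 hr at 37 C, 5% CO2, then dosed with compounds in DMSO by pin transfer. After 16 hr at 37 C, CellTiter-Fluor was added and fluorescence read 1 hr later.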
In test [7] the target is Nuclear receptor subfamily 1 group I member 2 (Homo sapiens) (UniProt O75469). As to the kind of experiment: Human pregnane X receptor (PXR) small molecule agonists, qHTS assay (AID 1346982). Also: nearly all actives have a fitted effect of over 35% in size. Also: potency is read from the fitted curve at half-maximal effect. The essentials:
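PXR-Luc HepG2 cells (CYP3A4 promoter-driven luciferase) were seeded in medium with 5% charcoal-stripped FBS, left 5 hr at 37 C, then exposed to compounds in DMSO for 24 hr. Luminescence was read after ONE-Glo addition.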

The target of test [8] is Cytochrome P450 2D6 (Homo sapiens) (UniProt P10635). Kind of test: Cytochrome P450 Family 2 Subfamily D Member 6 (CYP2D6) small molecule antagonists: luciferase reporter qHTS assay (AID 1671196). Also: nearly all actives have a fitted effect of over 50% in size. Also: potency is read from the fitted curve at half-maximal effect. The essentials:
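CYP2D6 enzyme–substrate mix was held with compound for 10 min at room temperature, then NADPH regeneration solution was added and the reaction ran 1 h at room temperature. Luciferin product was detected by luminescence after 20 min with detection reagent.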

The target in test [9] is Cytochrome P450 2C9 (Homo sapiens) (UniProt P11712). Kind of test: Cytochrome P450 Family 2 Subfamily C Member 9 (CYP2C9) small molecule antagonists: luciferase reporter qHTS assay (AID 1671198). Also: nearly all actives have a fitted effect of over 50% in size. Also: potency is read from the fitted curve at half-maximal effect. An outline of the steps:
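P450-Glo proluciferin substrate with CYP2C9 enzyme; 10 min RT preincubation, then NADPH regeneration 1 h at 37C; luciferin detection reagent 20 min RT, luminescence in relative luminescence units.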

The target in test [10] is Cytochrome P450 3A4 (Homo sapiens) (UniProt P08684). Kind of test: Cytochrome P450 Family 3 Subfamily A Member 4 (CYP3A4) small molecule antagonists: luciferase reporter qHTS assay (AID 1671201). Also: nearly all actives have a fitted effect of over 50% in size. Also: potency is read from the fitted curve at half-maximal effect. An outline of the steps: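 Enzyme and proluciferin substrate are mixed with test chemicals for 10 min, then NADPH regeneration system drives turnover for 1 h at room temperature. A detection reagent halts the reaction; luminescence after 20 min gives relative activity.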
Cytochrome P450 3A4 (Homo sapiens), sequence (P08684 whole entry, looked up): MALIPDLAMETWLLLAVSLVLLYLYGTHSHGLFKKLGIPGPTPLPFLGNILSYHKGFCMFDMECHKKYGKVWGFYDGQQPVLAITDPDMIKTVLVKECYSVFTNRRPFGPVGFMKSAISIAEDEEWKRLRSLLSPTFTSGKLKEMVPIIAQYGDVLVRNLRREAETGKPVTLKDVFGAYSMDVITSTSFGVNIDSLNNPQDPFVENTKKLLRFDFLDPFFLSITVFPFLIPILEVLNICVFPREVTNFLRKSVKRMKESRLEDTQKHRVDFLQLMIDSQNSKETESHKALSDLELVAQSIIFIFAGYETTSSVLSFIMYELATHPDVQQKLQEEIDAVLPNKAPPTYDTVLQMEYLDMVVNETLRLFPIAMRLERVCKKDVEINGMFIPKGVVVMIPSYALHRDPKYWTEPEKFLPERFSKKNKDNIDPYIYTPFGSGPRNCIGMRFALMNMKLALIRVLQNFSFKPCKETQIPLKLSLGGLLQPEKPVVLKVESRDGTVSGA

In test [11] the target is Cytochrome P450 1A2 (Homo sapiens) (UniProt P05177). Kind of test: Cytochrome P450 Family 1 Subfamily A Member 2 (CYP1A2) small molecule antagonists: luciferase reporter qHTS assay (AID 1671199). Also: nearly all actives have a fitted effect of over 50% in size. Also: potency is read from the fitted curve at half-maximal effect. The essentials: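 Human CYP1A2 activity measured with a P450-Glo proluciferin substrate; compounds in DMSO preincubated 10 min at room temperature with enzyme-substrate mix, then NADPH regeneration system added for 1 h. Luciferin detection reagent, 20 min, luminescence read.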
Cytochrome P450 1A2 (Homo sapiens), sequence (P05177 whole entry, looked up): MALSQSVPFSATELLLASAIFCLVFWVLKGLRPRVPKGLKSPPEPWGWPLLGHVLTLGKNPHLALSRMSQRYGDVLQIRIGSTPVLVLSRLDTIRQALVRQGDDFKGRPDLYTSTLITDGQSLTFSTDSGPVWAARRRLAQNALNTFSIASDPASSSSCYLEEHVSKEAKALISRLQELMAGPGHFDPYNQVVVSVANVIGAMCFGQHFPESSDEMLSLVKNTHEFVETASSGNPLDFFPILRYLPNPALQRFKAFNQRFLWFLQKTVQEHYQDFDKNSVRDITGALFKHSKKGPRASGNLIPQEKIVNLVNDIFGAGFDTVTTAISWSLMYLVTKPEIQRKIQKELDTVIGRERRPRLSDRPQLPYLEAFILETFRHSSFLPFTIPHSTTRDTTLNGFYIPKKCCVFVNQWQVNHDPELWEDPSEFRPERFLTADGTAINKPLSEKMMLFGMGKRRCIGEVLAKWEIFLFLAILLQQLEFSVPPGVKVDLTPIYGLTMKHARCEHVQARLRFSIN
Background: A reporter such as luciferase makes a cellular process visible.

Test [12] has as its target Voltage-gated inwardly rectifying potassium channel KCNH2 (Homo sapiens) (UniProt Q12809). Kind of test: Human Ether-a-go-go-Related Gene (hERG) channel small molecule antagonists: fluorescence cell-based qHTS assay (AID 1671200). An outline of the steps:
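First, 1000 cells per well are seeded and cultured overnight at 37 C. Next, FluxOR II dye is loaded for 1 h at room temperature, protected from light. After 10 more minutes, stimulus is added and fluorescence is read.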

In test [13] the target is Cytochrome P450 2C19 (Homo sapiens) (UniProt P33261). As to the kind of experiment: Cytochrome P450 Family 2 Subfamily C Member 19 (CYP2C19) small molecule antagonists: luciferase reporter qHTS assay (AID 1671197). Also: nearly all actives have a fitted effect of over 65% in size. Also: potency is read from the fitted curve at half-maximal effect. The essentials:
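Luminescent readout of CYP2C19 activity: luciferin product detected 20 min after adding detection reagent. Before that, compound and enzyme-substrate mix preincubated 10 min at room temperature; NADPH-regenerating system started a 1 h, 37C reaction. Ketoconazole as positive control.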

The target in test [14] is Nuclear receptor subfamily 1 group I member 2 (Rattus norvegicus) (UniProt Q9R1A7). Kind of test: Rat pregnane X receptor (rPXR) activation by small molecules, qHTS assay (AID 1346983). Also: nearly all actives have a fitted effect of over 20% in size. The following applies: rPXR luciferase reporter cells, One-Glo luminescence, 24 h; max activation: active compounds read high. The essentials:
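Cell-based rPXR activation assay: rPXR cells, 2,000 per well, rested 5hr at 37 C, then exposed to compounds in DMSO for 24 hr at 37 C. Luciferase activity read by One-Glo luminescence after 30 min at room temperature.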

A number with no mark means an inactive call. Results filed as inconclusive are left out. Activity calls are given as the source filed them. Unless noted, calls follow the shape of the dose curve; as a rule, active = well fitted curve in the direction sought with a large enough effect in the repeat runs; inconclusive = weak or mixed curves; inactive = no such curve, though single readings can be large; an effect the other way counts as inactive or inconclusive.
% is scaled to controls: 0 for no effect and ±100 for the full control effect.

Cytochrome P450 2C9 (Homo sapiens), sequence (P11712 whole entry, looked up): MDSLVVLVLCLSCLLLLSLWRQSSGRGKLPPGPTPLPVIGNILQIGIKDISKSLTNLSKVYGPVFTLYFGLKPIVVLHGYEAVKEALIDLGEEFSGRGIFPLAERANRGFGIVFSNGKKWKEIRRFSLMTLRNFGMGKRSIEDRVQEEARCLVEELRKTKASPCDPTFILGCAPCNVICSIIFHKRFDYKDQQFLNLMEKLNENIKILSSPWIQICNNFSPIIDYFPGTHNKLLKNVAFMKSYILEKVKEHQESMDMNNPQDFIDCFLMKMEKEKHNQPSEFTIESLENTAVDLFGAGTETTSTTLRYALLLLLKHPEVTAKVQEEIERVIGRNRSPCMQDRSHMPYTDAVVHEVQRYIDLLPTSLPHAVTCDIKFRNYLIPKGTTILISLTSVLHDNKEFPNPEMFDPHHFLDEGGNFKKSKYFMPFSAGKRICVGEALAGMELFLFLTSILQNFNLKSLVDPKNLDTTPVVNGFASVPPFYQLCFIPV
Nuclear receptor subfamily 1 group I member 2 (Homo sapiens), sequence (O75469 whole entry, looked up): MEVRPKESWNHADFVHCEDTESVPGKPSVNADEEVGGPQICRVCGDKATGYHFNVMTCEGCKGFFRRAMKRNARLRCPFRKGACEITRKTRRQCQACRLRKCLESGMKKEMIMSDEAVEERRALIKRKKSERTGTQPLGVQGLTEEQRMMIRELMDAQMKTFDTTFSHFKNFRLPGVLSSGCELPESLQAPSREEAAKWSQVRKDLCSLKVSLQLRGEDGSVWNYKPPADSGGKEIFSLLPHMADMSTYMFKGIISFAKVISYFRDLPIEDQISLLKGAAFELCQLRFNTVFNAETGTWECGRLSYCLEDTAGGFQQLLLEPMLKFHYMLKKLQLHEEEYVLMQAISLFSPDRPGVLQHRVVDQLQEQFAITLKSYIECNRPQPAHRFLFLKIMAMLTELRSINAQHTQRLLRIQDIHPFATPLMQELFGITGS
Cytochrome P450 2D6 (Homo sapiens), sequence (P10635 whole entry, looked up): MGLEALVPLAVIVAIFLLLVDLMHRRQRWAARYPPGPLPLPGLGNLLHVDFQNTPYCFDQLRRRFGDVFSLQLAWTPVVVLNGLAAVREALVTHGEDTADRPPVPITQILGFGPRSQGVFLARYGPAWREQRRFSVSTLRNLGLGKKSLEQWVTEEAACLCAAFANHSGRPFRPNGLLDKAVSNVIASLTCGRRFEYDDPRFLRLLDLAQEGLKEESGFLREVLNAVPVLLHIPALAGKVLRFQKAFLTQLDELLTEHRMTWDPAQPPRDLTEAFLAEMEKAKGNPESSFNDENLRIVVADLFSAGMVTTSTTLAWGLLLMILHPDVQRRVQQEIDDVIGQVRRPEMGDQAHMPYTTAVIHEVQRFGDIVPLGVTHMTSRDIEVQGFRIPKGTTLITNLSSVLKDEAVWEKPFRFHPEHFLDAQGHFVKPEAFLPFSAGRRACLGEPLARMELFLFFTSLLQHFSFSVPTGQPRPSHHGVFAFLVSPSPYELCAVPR
Voltage-gated inwardly rectifying potassium channel KCNH2 (Homo sapiens), sequence (Q12809 whole entry, looked up): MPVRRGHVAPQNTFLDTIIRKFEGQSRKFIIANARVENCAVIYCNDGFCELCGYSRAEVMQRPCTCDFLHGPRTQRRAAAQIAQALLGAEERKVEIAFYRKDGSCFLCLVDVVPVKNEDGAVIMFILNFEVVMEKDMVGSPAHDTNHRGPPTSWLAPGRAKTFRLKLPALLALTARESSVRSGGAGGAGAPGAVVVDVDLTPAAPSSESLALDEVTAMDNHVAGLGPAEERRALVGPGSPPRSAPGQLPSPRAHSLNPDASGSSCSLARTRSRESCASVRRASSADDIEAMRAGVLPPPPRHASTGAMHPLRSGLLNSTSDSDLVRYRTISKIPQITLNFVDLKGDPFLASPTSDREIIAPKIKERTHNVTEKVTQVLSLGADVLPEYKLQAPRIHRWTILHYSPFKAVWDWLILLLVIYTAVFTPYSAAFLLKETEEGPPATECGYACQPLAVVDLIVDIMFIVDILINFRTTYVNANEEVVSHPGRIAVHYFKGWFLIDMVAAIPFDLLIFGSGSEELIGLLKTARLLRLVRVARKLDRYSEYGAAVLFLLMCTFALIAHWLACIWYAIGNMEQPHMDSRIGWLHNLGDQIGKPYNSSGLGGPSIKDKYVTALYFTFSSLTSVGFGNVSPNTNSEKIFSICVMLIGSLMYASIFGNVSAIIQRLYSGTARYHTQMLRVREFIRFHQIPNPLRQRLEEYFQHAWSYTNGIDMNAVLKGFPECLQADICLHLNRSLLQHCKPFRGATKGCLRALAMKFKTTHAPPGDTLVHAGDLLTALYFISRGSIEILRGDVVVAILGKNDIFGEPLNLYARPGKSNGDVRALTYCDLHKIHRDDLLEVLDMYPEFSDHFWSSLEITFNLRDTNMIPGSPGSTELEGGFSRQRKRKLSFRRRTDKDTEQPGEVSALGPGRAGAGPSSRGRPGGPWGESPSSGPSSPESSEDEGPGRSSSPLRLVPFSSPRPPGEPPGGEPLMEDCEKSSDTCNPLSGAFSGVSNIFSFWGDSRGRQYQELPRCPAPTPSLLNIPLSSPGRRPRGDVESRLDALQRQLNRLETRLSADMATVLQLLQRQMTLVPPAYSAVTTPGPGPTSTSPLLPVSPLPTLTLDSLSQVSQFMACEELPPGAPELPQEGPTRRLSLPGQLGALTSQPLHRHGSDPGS
Cytochrome P450 2C19 (Homo sapiens), sequence (P33261 whole entry, looked up): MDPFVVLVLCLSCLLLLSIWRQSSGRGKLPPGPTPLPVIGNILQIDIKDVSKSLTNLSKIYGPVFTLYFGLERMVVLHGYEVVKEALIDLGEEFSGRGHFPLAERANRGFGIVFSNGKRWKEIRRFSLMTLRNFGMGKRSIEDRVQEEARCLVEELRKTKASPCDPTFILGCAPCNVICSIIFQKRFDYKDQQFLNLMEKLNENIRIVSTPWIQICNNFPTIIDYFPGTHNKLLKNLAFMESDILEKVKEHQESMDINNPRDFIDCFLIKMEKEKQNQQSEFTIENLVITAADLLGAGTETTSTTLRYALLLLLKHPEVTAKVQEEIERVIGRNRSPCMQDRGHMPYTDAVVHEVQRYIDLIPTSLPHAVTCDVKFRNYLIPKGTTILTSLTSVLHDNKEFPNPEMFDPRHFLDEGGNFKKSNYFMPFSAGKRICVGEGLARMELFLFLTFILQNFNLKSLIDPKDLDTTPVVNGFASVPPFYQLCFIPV
Nuclear receptor subfamily 1 group I member 2 (Rattus norvegicus), sequence (Q9R1A7 whole entry, looked up): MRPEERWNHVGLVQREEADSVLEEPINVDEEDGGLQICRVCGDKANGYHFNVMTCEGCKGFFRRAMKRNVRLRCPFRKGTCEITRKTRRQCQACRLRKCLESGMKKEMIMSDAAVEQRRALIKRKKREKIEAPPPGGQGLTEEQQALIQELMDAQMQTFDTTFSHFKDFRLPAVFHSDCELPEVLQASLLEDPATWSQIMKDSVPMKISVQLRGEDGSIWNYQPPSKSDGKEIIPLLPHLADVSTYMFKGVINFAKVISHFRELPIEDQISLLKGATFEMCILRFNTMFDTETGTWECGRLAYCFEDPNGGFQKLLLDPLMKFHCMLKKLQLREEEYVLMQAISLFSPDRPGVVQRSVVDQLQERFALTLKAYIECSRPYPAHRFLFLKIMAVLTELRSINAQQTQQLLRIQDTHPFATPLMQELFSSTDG

In the case of `NC(=O)c1c(Cl)cccc1Cl`, the outcome in test [1], in test [3], in test [5] and in test [6] was inactive. In addition, the Potency entry in [2], in test [4] and in [9] was “inactive” in each case. Moreover, the Potency in [7] is 0.0611 µM (active); in [8], 31.7 µM (active); in test [10] it was 31.7 µM (active).

In the case of `O=c1[nH]c2ccccc2c(=O)n1CCCl`, the result in test [1], in test [3], in test [5] and in test [6] was inactive. Besides, the Potency entry in test [2], in test [4], in test [7], in [8], in test [9] and in test [10] was “inactive” in each case. For the same compound, the Potency in test [11] was 5.49 µM (active).

As to `CCCCCCCCCCCCI`, the call in test [1], in test [3], in test [5] and in [6] was inactive. Besides, the Potency result in [2], in [4], in test [7], in test [8] and in test [10] was “inactive” throughout.

On to `O=C(O)c1cccc(C(=O)O)n1`, for which the compound was called inactive in test [1], in test [3], in test [5] and in test [6]. In addition, the Potency result in test [2], in test [4], in test [7], in [8], in test [9] and in test [11] was “inactive” each time. The Potency result in [12] was “inactive”.

With `CCCCC=O`, the call in test [1], in [3], in [5] and in test [6] was inactive. Also, the Potency entry in [2], in [4], in test [7], in [8], in test [11] and in test [12] was “inactive” each time. In addition, the Potency in [9] was 79.6 µM (active).

With `COc1ccc(COC=O)cc1`, the compound was called inactive in test [1], in test [3], in test [5] and in [6]. Besides, the Potency entry in [2], in test [4], in test [7], in test [8], in test [13] and in [12] was “inactive” throughout. Besides, the Potency result in test [10] was “inactive”. In addition, the Potency in [11] was 63.3 µM (active).

In the case of `O=C(O)/C=C/c1ccc(/C=C/C(=O)O)cc1`, the outcome in [1], in [3], in test [5] and in [6] was inactive. Also, the Potency entry in test [2], in [4], in test [7], in [9], in [11] and in [12] was “inactive” each time. Moreover, the Potency result in test [10] is “inactive”. The Potency in test [13] was 8.74 µM (active).

As to `NS(=O)(=O)c1cc(C2(O)NC(=O)c3ccccc32)ccc1Cl` (stereo not drawn), the result in test [1], in [3], in test [5] and in test [6] was inactive. The Potency entry in test [2], in test [4], in [8], in test [9] and in test [12] was “inactive” each time. Further, the max activation in [14] is -0.257%.

`O=c1[nH]c(=O)n([C@H]2O[C@H](CO)[C@@H](O)[C@@H]2O)cc1/C=C\Br`: the call in test [1], in [3], in [5] and in test [6] was inactive. Besides, the Potency result in test [2], in [4], in test [7], in test [8], in [9] and in [11] was “inactive” in each case. Also, the Potency entry in [12] and in [10] was “inactive” throughout.

On to `COC(=O)CCCCCCCCC(=O)OC`, for which the compound was classed as inactive in test [1], in test [3], in test [5] and in test [6]. For the same compound, the Potency result in [2], in test [4], in [7], in test [8] and in test [12] was “inactive” in each case. Moreover, the Potency in test [11] was 40.1 µM (active).
